Assay outcomes deposited in PubChem by National Center for Advancing Translational Sciences (NCATS).
Shown are actives, neighbours in structure and some others; about 4.6% of the full set was active somewhere.
D1 agonist – human D1 receptor agonism; P21728; HEK293 T-REx D1 cells, calcium flux, agonist mode; activation, % at 2 µM; 360,000 tested, 1% active; AID 504660; also: 0% is about no effect
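Agonism was scored from calcium flux recorded over 180 s (1 read/s) after pintool compound addition, following a 10-cycle baseline. Cells were inducible force-coupled HEK293 TREx D1, plated overnight at 30 C and loaded with no-wash calcium dye.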
TRHR ag – activates the human TRH receptor; P34981; TRHR cells, calcium flux fluo-8, FDSS agonist mode; activation, % at 2 µM; 360,000 tested, 0.18% active; also: 0% is about no effect
Target sequence (P34981 whole entry, looked up): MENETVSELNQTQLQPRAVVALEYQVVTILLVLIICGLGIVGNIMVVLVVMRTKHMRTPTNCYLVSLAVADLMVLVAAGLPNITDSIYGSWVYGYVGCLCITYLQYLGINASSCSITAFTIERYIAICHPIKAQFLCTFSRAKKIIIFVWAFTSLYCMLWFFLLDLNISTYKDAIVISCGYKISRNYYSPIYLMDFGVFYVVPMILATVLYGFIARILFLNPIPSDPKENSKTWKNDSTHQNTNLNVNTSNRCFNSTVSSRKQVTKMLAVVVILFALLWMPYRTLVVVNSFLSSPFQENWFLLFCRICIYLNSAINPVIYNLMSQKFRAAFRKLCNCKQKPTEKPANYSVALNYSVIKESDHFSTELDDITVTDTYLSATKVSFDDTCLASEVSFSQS
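TRHR-expressing cells, plated overnight in medium with 10% serum, were loaded with fluo-8 calcium dye at room temperature. After a 10 s baseline, library compound was pin-added and calcium release was recorded kinetically (ex 480/em 530) as agonist response.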
TRHR PAM – TRH receptor (human) allosteric enhancement | TRHR cells, fluo-8 calcium fluorescence, EC20 TRH enhancement | AID 493056 | 360,000 tested, 0.66% active | P34981 | enhancement, % at 2 µM; in the data active = enhancement above about 30%; also: 0% is about no effect
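Enhancer read-out: after compound pinning and an initial kinetic agonist-mode read, an EC20 of TRH (10 nM final) was injected and fluo-8 calcium signal (Ex 480/Em 530) followed at 1 s/cycle for 100 cycles in TRHR-expressing cells.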
D1 potentiator – potentiators of human D1 dopamine receptor; P21728; HEK293 TREx D1 cells, calcium flux, dopamine EC20 potentiation; potentiation, % at 10 µM; 360,000 tested, 0.036% active; AID 504651; in the data active = potentiation above about 30%; also: 0% is about no effect
D1 antagonist – antagonists of human D1 dopamine receptor; 360,000 tested, 3.2% active; activity change, negative = inhibition, % at 10 µM; AID 504652; P21728; HEK293 TREx D1 cells, calcium flux, dopamine EC80; active compounds read low; in the data active = activity change below about -30%; also: % is scaled to controls: 0 for no effect and ±100 for the full control effect
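Kinetic fluorescence of a calcium dye serves as the read-out. D1-expressing Hek293 Trex cells, induced overnight at 30 C, are exposed to compound for 180 s before an EC80 dopamine addition, then read 180 s further.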
Starred values were filed as active, the others as inactive. Rule as the data show it, unless noted: active = activation above about 30%; inactive = the rest.

For COc1ccccc1N1CCN(C(=O)c2cc3c(s2)CCC3)CC1 the results were D1 agonist 1.2, TRHR ag -0.8, TRHR PAM -4.8, D1 potentiator 1.4 and D1 antagonist 2.6.
`CCc1nnc(NC(=O)CN2CCC(O)(c3ccccc3OC)CC2)s1` gave D1 agonist 3.1, TRHR ag 0.0, TRHR PAM 14.8, D1 potentiator -1.4 and D1 antagonist 6.9.
Screening Cc1ccc2nc(CN3CCN(C(=O)Nc4ccc(C)c(F)c4)CC3)oc2c1 returned D1 agonist 0.7, TRHR ag -1.2, TRHR PAM -5.2, D1 potentiator 0.3 and D1 antagonist -5.7.
`Cc1sc(NC(=O)c2ccccc2)c(C(c2ccccn2)N2CCN(CCO)CC2)c1C` (stereo unspecified) gave D1 agonist 108.2*, TRHR ag -0.3, TRHR PAM 25.5, D1 potentiator -2.0 and D1 antagonist -5.4.
Screening COc1ccc(NC(=O)CN2C(=O)COc3ccc(S(=O)(=O)Nc4ccccc4)cc32)cc1OC returned D1 agonist 1.5, TRHR ag -0.1, TRHR PAM 3.0, D1 potentiator 1.6 and D1 antagonist -15.1.
`Cc1ccc(Cl)cc1N1CCN(c2ncnc3onc(-c4ccc(F)cc4)c23)CC1` gave D1 agonist 0.6, TRHR ag 2.7, TRHR PAM -5.2, D1 potentiator -6.5 and D1 antagonist -35.8*.
Screening Oc1c(Cl)cc(Cl)cc1CNn1cnnc1 returned D1 agonist 6.0, TRHR ag 1.1, TRHR PAM 6.8, D1 potentiator -3.8 and D1 antagonist 1.1.
Screening O=C(NCc1cccs1)C1CC(c2ccc(Cl)cc2)=NO1 (stereo unspecified) returned D1 agonist 8.0, TRHR ag -2.0, TRHR PAM -1.0, D1 potentiator -6.3 and D1 antagonist -33.4*.
COc1cc(-c2noc(-c3cc4cccc(C)c4oc3=O)n2)cc(OC)c1OC was read as D1 agonist 0.9, TRHR ag -1.3, TRHR PAM 6.0, D1 potentiator -3.9 and D1 antagonist 5.0.
`Cc1ccc(NC(=O)C(=O)NCCc2c[nH]c3ccccc23)c(C)c1` gave D1 agonist 30.2*, TRHR ag 3.9, TRHR PAM 10.5, D1 potentiator 1.5 and D1 antagonist 4.5.
Screening N/C(=N\OC(=O)COc1ccc([N+](=O)[O-])cc1)c1cccnc1 returned D1 agonist 1.6, TRHR ag 0.5, TRHR PAM 4.4, D1 potentiator 37.6* and D1 antagonist -1.9.
O=C(Cc1ccccc1)N/N=C/c1cc2c(cc1Cl)OCO2 was read as D1 agonist 16.0, TRHR ag -0.1, TRHR PAM 11.7, D1 potentiator -11.0 and D1 antagonist -40.2*.
`O=C(Nc1ccc(Cc2ccncc2)cc1)c1cccs1` gave D1 agonist 12.7, TRHR ag 0.1, TRHR PAM 1.9, D1 potentiator -8.3 and D1 antagonist 1.9.
For C=CCn1c(SCC(=O)NC2CC2)nc2sc(CC)cc2c1=O the results were D1 agonist 1.7, TRHR ag -0.1, TRHR PAM -1.4, D1 potentiator -1.7 and D1 antagonist -16.0.
Screening COc1ccccc1C(C)Nc1ccc(S(=O)(=O)N2CCN(C)CC2)cc1[N+](=O)[O-] (stereo unspecified) returned D1 agonist 0.5, TRHR ag 0.1, TRHR PAM -2.1, D1 potentiator -7.7 and D1 antagonist -65.2*.
`CCc1ccc(NC(=O)c2sc3nc(C)c(Cl)c(C)c3c2N)cc1` gave D1 agonist 0.3, TRHR ag 0.2, TRHR PAM -1.4, D1 potentiator -3.5 and D1 antagonist 4.6.
`Cc1ccc(C(NC(=O)N2CCOCC2)=C(Cl)Cl)cc1F` gave D1 agonist -0.6, TRHR ag -2.6, TRHR PAM 1.8, D1 potentiator -2.0 and D1 antagonist -37.3*.
Screening COc1ccc(-n2cc(CNCCc3nc(C)cc(C)n3)c(-c3ccccc3Cl)n2)cc1 returned D1 agonist 40.2*, TRHR ag 1.4, TRHR PAM 14.3, D1 potentiator -1.1 and D1 antagonist 25.4.
For Cc1c(OCC(=O)OC(C)(C)C)ccc2c3c(c(=O)oc12)CCC3 the results were D1 agonist 10.9, TRHR ag -0.7, TRHR PAM -1.0, D1 potentiator -5.3 and D1 antagonist -13.3.
`CC(NC(=O)c1cc(F)c(F)cc1Cl)C1CC2CCC1C2` (stereo unspecified) gave D1 agonist 3.6, TRHR ag -0.8, TRHR PAM -1.7, D1 potentiator -3.6 and D1 antagonist 10.5.
Screening CCn1nc(C)c(CNC(=O)c2ccc(OC3CCN(Cc4ccccn4)CC3)cc2)c1C returned D1 agonist 5.5, TRHR ag 0.6, TRHR PAM 2.5, D1 potentiator -5.7 and D1 antagonist -34.0*.
CN(CC(=O)Nc1ccc(OC(F)(F)F)cc1)C(=O)/C=C/c1cc2c(cc1[N+](=O)[O-])OCO2 was read as D1 agonist 1.1, TRHR ag -0.2, TRHR PAM -5.4, D1 potentiator -1.5 and D1 antagonist -48.6*.
Screening COc1ccc(CNC(=O)CCC(=O)Nc2nnc(C(F)(F)F)s2)cc1 returned D1 agonist -0.4, TRHR ag 0.5, TRHR PAM 3.0, D1 potentiator 4.4 and D1 antagonist -5.6.
For COc1ccc2cc(C(=O)/C=C/c3cc(OC)c(O)c(OC)c3)ccc2c1 the results were D1 agonist 24.9, TRHR ag 14.1, TRHR PAM 1.1, D1 potentiator -4.6 and D1 antagonist -12.7.
`CCC1(C)N([O-])C(C)=C(c2ccccc2)[N+]1=O` (stereo unspecified) gave D1 agonist 0.0, TRHR ag 4.4, TRHR PAM 1.0, D1 potentiator 0.2 and D1 antagonist 1.3.
`CCCc1nn2c(=O)cc(COC(=O)c3ccc(NC(=O)CCc4ccccc4)cc3)nc2s1` gave D1 agonist -0.3, TRHR ag 0.8, TRHR PAM -2.9, D1 potentiator -0.6 and D1 antagonist -7.5.
Screening O=C1Nc2ccc(Br)cc2C12NNc1ccccc1O2 (stereo unspecified) returned D1 agonist 32.9*, TRHR ag 7.3, TRHR PAM -2.4, D1 potentiator -4.5 and D1 antagonist -14.3.
Screening O=C(c1ccccc1)c1ccc(N2CCNCC2)cc1 returned D1 agonist 7.2, TRHR ag 3.5, TRHR PAM -1.2, D1 potentiator -16.4 and D1 antagonist -74.5*.
`CC(OC(=O)c1c2c(nc3ccccc13)/C(=C\c1ccc3c(c1)OCO3)CCC2)C(=O)Nc1ccc(S(N)(=O)=O)cc1` (stereo unspecified) gave D1 agonist 17.4, TRHR ag 96.4*, TRHR PAM 0.7, D1 potentiator 1.8 and D1 antagonist -5.2.
For Cc1ccc2oc3c(c(=O)c2c1)C1(C(=O)N(C)c2ccccc21)N(CCCO)C3=O (stereo unspecified) the results were D1 agonist -0.6, TRHR ag 0.3, TRHR PAM 35.5*, D1 potentiator -0.8 and D1 antagonist -4.7.
OC(CNCCc1ccccc1)COc1ccc(OCC(O)CNCCc2ccccc2)cc1 (stereo unspecified) was read as D1 agonist 33.6*, TRHR ag 3.7, TRHR PAM 9.2, D1 potentiator -0.7 and D1 antagonist -2.7.
